Data as given in PubChem BioAssay (NCATS).
Inconclusive results are not listed. A call without a number means that no potency is given here. A number with no mark means an inactive call. Active and inactive are the calls of the source. The call rests on the fitted dose curve; in most records, active means well fitted curve in the direction sought with a large enough effect; inconclusive means small, poorly fitted or top-dose-only effect, or another doubt; inactive means no such curve, though single readings can be large; an effect the other way counts as inactive or inconclusive.

Assays:
[1] = Primary qHTS for inhibitors of nuclear receptor binding SET domain protein 2 (NSD2) in an isogenic RCH-ACV NSD2 p.E1099K mutant (9B) (AID 1645876); further: nearly all actives have a fitted effect of over 70% in size
[2] = Primary qHTS for inhibitors of nuclear receptor binding SET domain protein 2 (NSD2) in an RCH-ACV wild type WT cells (2C) (AID 1645877); further: nearly all actives have a fitted effect of over 70% in size
[3] = molecular target: N-terminal Xaa-Pro-Lys N-methyltransferase 1 (Homo sapiens) (UniProt Q9BV86); test: Confirmatory qHTS for Inhibitors of N-terminal methyltransferase 1 (NTMT1): MTaseGlo Assay (AID 1645874); further: nearly all actives have a fitted effect of over 65% in size; further: potency means the concentration at half of the fitted maximal effect
N-terminal Xaa-Pro-Lys N-methyltransferase 1 (Homo sapiens), sequence (Q9BV86 whole entry, looked up): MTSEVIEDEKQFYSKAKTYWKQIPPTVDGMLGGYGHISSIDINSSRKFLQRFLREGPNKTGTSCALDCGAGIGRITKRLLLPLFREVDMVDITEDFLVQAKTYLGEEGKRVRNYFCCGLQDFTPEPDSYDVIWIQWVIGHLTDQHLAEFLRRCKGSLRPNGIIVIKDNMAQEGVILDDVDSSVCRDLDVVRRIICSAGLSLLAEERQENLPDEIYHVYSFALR
Description: Assay Submitter (PI): Rong Huang Ph.D.
Purdue University, West Lafayette, IN 47907
The N-terminal methytransferase 1 is the first methyltransferase that methylates protein alpha-N-amines and plays an important role in regulating cell mitosis, chromatin interactions and DNA repair. It is observed to be over-expressed in various cancer patient tissues like malignant melanoma and colorectal cancer tissues. Knockdown of NTMT1 in cancer cells causes cell mitotic defects and enhances sensitivity to DNA damaging chemotherapeutics. […] These critical cellular processes in which NTMT1 is implicated, coupled with emerging links to cellular dysfunction, strengthen the inference that NTMT1 is a compelling novel anticancer target. […] To address this unmet need, a panel of assay is created and established to enable quantitative high-throughput screening (qHTS) for novel, potent, and selective small molecule NTMT1 inhibitors. […]
MTaseGlo Assay is a luminescence screen that measure the activity of methyltransferases based on the reaction product S-adenosyl homocysteine (SAH). […]
8; Reagent; 5 uL; Dispense 5 uL of 1x MTase-Glo Detection Solution (R) to allow for ADP to be converted to ATP which was then detected with a luciferase reaction. […]
11; Detection; Luminescence; Plates were read on ViewLux detector (PerkinElmer). […]

C[C@@H]1O[C@@H](OC[C@H]2O[C@@H](Oc3c(-c4ccc(O)c(O)c4)oc4cc(O)cc(O)c4c3=O)[C@H](O)[C@@H](O)[C@@H]2O)[C@H](O)[C@H](O)[C@H]1O
Potency [1]: inactive
Potency [2]: inactive

O=c1[nH]c(=O)c2ccccc2o1
Potency [1]: inactive
Potency [2]: inactive

O=c1[nH]cnc2nc[nH]c12
Potency [3]: inactive
Potency [1]: inactive
Potency [2]: inactive

CC(C)=CCC[C@@](C)(O)[C@H]1CC=C(C)CC1
Potency [1]: inactive

C/C=C1\[C@H]2C=C(C)C[C@]1(N)c1ccc(=O)[nH]c1C2
Potency [1]: inactive
Potency [2]: inactive

CC(=O)NCc1c(I)c(NC(C)=O)c(I)c(C(=O)O)c1I
Potency [1]: inactive
Potency [2]: inactive

CCCC(O)C(CC)CO (stereo not given)
Potency [1]: inactive
Potency [2]: inactive

CC(=O)Nc1ccccc1
Potency [1]: inactive
Potency [2]: inactive

COC(=O)c1cccnc1
Potency [1]: inactive

CCCCCOC(=O)Nc1nc(=O)n([C@@H]2O[C@H](C)[C@@H](O)[C@H]2O)cc1F
Potency [1]: inactive
Potency [2]: inactive

CC(CSC(=O)c1ccccc1)C(=O)N1C[C@@H](Sc2ccccc2)C[C@H]1C(=O)O (stereo not given in full)
Potency [1]: inactive
Potency [2]: inactive

NS(=O)(=O)c1cc2c(cc1C(F)(F)F)NCNS2(=O)=O
Potency [1]: inactive
Potency [2]: inactive

O[C@@H]1CO[C@H]2[C@@H]1OC[C@@H]2O
Potency [1]: inactive
Potency [2]: inactive

Cc1ccc(C(C)C)c(O)c1
Potency [1]: inactive
Potency [2]: inactive

CCOC(=O)c1cccnc1
Potency [1]: inactive
Potency [2]: inactive

CC1(C)S[C@@H]2[C@H](NC(=O)C(C(=O)O)c3ccccc3)C(=O)N2[C@H]1C(=O)O (stereo not given in full)
Potency [1]: inactive

CCC(C)(CN(C)C)OC(=O)c1ccccc1 (stereo not given)
Potency [1]: inactive

Cn1c([N+](=O)[O-])cnc1COC(N)=O
Potency [1]: inactive
Potency [2]: inactive

C/C(=C(\CCO)SS/C(CCO)=C(\C)N(C=O)Cc1cnc(C)nc1N)N(C=O)Cc1cnc(C)nc1N
Potency [1]: inactive
Potency [2]: inactive

Cn1c(=O)c2c(ncn2CCO)n(C)c1=O
Potency [1]: inactive

CC(=O)OCC(COC(C)=O)OC(C)=O
Potency [1]: inactive
Potency [2]: inactive

O=C(c1ccccc1)C(O)c1ccccc1 (stereo not given)
Potency [1]: inactive
Potency [2]: inactive

Cc1ccsc1/C=C/C1=NCCCN1C
Potency [1]: inactive
Potency [2]: inactive

O=C1C(c2[nH]c3ccccc3c2O)=Nc2ccccc21
Potency [1]: inactive
Potency [2]: inactive

Cc1ncc(CO)c(CN)c1O
Potency [1]: inactive
Potency [2]: inactive

CCc1nnc(NS(=O)(=O)c2ccc(N)cc2)s1
Potency [1]: inactive
Potency [2]: inactive

CC(=O)Nc1ccc(OCCOCCOc2ccc(NC(C)=O)cc2)cc1
Potency [1]: inactive
Potency [2]: inactive

Cc1cc(OI)c(C(C)C)cc1-c1cc(C(C)C)c(OI)cc1C
Potency [1]: inactive
Potency [2]: inactive

O=C(NCC(O)CO)c1c(I)c(C(=O)NCC(O)CO)c(I)c(N(CCO)C(=O)CO)c1I (stereo not given)
Potency [1]: inactive

FC(F)(F)C(Cl)Br (stereo not given)
Potency [1]: inactive
Potency [2]: inactive

CC(O)CCCCn1c(=O)c2c(ncn2C)n(C)c1=O (stereo not given)
Potency [1]: inactive
Potency [2]: inactive

Cc1ccc2c(c1)c1c3n2CCNC3CCC1 (stereo not given)
Potency [1]: inactive

CCCCCCCCCCCCCCCCC(C(=O)O)C(O)(CC(=O)O)C(=O)O (stereo not given)
Potency [3]: 17 µM (active)

NC(N)=NCCN1CCCCCCC1
outcome [1]: inactive [at 0.588 µM]
activity change, negative = cell killing [2]: 1.99% [at 0.588 µM]

O=C(O)Cn1c(C(=O)Nc2nc(-c3ccccc3Cl)cs2)cc2ccccc21
Potency [1]: inactive

CC(=O)N(CC(O)CN(C(C)=O)c1c(I)c(C(=O)NCC(O)CO)c(I)c(C(=O)NCC(O)CO)c1I)c1c(I)c(C(=O)NCC(O)CO)c(I)c(C(=O)NCC(O)CO)c1I (stereo not given)
Potency [1]: inactive
Potency [2]: inactive

Cc1c(N(C)C)c(=O)n(-c2ccccc2)n1C
Potency [1]: inactive
Potency [2]: inactive

COc1cc(C(=O)NCCCCCC(=O)O)cc(OC)c1OC
Potency [1]: inactive
Potency [2]: inactive

O=C(NCN1CCOCC1)c1cnccn1
Potency [1]: inactive

CCN(CC)CCOC(=O)C(c1ccccc1)c1ccccc1
Potency [1]: inactive
Potency [2]: inactive

Cc1ccc(S(=O)(=O)NC(=O)NC2CCCCC2)cc1
Potency [1]: inactive
Potency [2]: inactive

Cc1ccsc1C(=CCCN1CCC[C@@H](C(=O)O)C1)c1sccc1C
Potency [1]: inactive
Potency [2]: inactive

CC(=O)N[C@@H](CC(C)C)C(=O)O
Potency [1]: inactive
Potency [2]: inactive

CCN(CC)CCc1nc(-c2ccccc2)no1
Potency [1]: inactive
Potency [2]: inactive

C[C@@H](N)C(=O)O
Potency [1]: inactive
Potency [2]: inactive

COc1ccc(C(=O)N2CCN(CC(=O)N3CCOCC3)CC2)cc1
Potency [1]: inactive
Potency [2]: inactive

O=C(O)c1ccc(OCCCOc2ccc(C(=O)O)cc2)cc1
Potency [1]: inactive
Potency [2]: inactive

O=C(/C=C/c1ccccc1)OCc1ccccc1
Potency [1]: inactive
Potency [2]: inactive

CC[N+](CC)(CC(=O)Nc1c(C)cccc1C)Cc1ccccc1
Potency [1]: inactive
Potency [2]: inactive

CN1CCN(C(=O)C2CCCCC2)CC1
Potency [1]: inactive
Potency [2]: inactive

CCCCCC(N)=O
Potency [1]: inactive
Potency [2]: inactive

CC(=O)N(CC(O)CO)c1c(I)c(C(=O)NCC(O)CO)c(I)c(C(=O)NCC(O)CO)c1I (stereo not given)
Potency [1]: inactive
Potency [2]: inactive

Nc1ccc(C(=O)Oc2ccccc2)c(O)c1
Potency [1]: inactive
Potency [2]: inactive

CCCCCCCCCCC(CO)CCCCCCCC (stereo not given)
Potency [1]: inactive
Potency [2]: inactive

CCN(CC)C(=O)c1cccc(C)c1
Potency [1]: inactive
Potency [2]: inactive

C[C@H]1COc2c(C3(N)CC3)c(F)cc3c(=O)c(C(=O)O)cn1c23
Potency [1]: inactive
Potency [2]: inactive

O=C(O)COC(=O)Cc1ccccc1Nc1c(Cl)cccc1Cl
Potency [1]: inactive
Potency [2]: inactive
